Screening data deposited in PubChem by several laboratories.
MOR-DOR inv ag: inverse agonists of MOR-DOR heterodimerization, primary screen, cell-based, luminescence; cell-based MOR-DOR heterodimer luminescence, inverse agonism; inhibition, % at 9.3 µM; 0.21% of 340,000 active; Mu-type opioid receptor (Homo sapiens) + Delta-type opioid receptor (Homo sapiens), …; in the data active means inhibition above about 22%, passing the limit was not always enough;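 further: 0% = cells with DMSO and 100% = wells without cells with DMSO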
Target sequence (P35372 whole entry, looked up): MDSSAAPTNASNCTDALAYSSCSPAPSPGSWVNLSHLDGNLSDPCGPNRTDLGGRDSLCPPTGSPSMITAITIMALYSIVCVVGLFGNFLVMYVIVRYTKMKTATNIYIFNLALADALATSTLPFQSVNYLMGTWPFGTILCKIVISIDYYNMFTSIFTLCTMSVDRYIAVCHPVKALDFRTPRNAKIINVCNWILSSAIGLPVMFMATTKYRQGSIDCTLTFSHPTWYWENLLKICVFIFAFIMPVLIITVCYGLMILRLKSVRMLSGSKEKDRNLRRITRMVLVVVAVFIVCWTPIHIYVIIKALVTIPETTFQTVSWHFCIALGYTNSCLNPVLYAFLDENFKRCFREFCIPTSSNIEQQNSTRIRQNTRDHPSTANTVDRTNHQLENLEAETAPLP
Target sequence (P41143 whole entry, looked up): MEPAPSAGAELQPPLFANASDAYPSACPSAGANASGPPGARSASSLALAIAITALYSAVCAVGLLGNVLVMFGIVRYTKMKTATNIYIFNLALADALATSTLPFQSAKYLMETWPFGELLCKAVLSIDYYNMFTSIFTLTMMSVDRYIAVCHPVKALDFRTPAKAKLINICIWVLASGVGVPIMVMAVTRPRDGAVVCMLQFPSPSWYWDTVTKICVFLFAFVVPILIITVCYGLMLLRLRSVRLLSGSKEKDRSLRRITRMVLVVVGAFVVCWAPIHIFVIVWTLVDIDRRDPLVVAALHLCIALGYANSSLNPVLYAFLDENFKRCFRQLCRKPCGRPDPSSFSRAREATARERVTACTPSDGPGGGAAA
HTR5A ag ctr: HTR5A agonists in luminescence cell assay, primary screen, counter-screen for OPRM1-OPRD1 heterodimer agonist project, full-deck HTS; 5-hydroxytryptamine receptor 5A (Homo sapiens), P47898; cell-based; activation, % at 9.3 µM; 0.61% of 340,000 active; AID 504692, 2011; in the data active means activation mostly above about 9.5%, no sharp cut-off; inactive means mostly below about 7.6%;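 further: 0% = cells with vehicle only and 100% = reference agonist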
MOR-DOR ag: agonists of OPRM1-OPRD1 heterodimerization, primary screen, cell-based, luminescence. cells. activation, % at 9.3 µM. 0.3% of 340,000 active. AID 504326, 2011; in the data active means activation above about 18%;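 further: 0% = vehicle-treated cells and 100% = reference agonist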
HTR5A inv ctr: HTR5A inverse agonists in luminescence cell assay, primary screen, counter-screen for OPRM1-OPRD1 heterodimer inverse agonist project, full-deck HTS; HTR5A cell line, inverse agonism; inhibition, % at 9.3 µM; 0.083% of 340,000 active; in the data active means inhibition mostly above about 23%, no sharp cut-off; inactive means mostly below about 18%;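 further: 0% = cells with DMSO and 100% = no-cell wells with DMSO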
V-ATPase pH: regulators of yeast V-ATPase proton pumping, primary screen, pHLuorin cytosolic pH fluorescence | S. cerevisiae | response, % at 10 µM | 0.37% of 350,000 active | AID 504577, 2011; in the data active means response mostly above about 7.3%, no sharp cut-off; inactive means mostly below about 5.4%; further: actives read high
beta cell repl: inducers of MIN6 beta-cell proliferation, primary screen, ATP luminescence, uHTS. MIN6 cells proliferation, ATPlite luminescence, 48 h; cells starved in 0.2% serum; 100% = growth in 10% serum. proliferation, % at 10 µM. 0.29% of 330,000 active. AID 2380, 2010;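 active means compounds whose signal lies at least 3.5 SD above the mean of all wells on their plate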;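 further: 0% = DMSO-treated cells in low-serum medium and 100% = 10% serum control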
VATPase regulator: yeast V-ATPase proton pumping modulators, confirmation, S. cerevisiae, pH-sensitive GFP, second cherry-pick | shares compounds with V-ATPase pH | S. cerevisiae pHLuorin cytosolic pH, V-ATPase proton transport | response, % at 10 µM | 2% of 980 active; in the data active means response above about 24%;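 further: plate controls were vehicle wells for no effect and positive control wells for full effect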
* hit, by the source's call; / = no result shown. Most compounds without a hit are left out; they make up all but 1.7% or so of the library.

SMILES	MOR-DOR inv ag	HTR5A ag ctr	MOR-DOR ag	HTR5A inv ctr	V-ATPase pH	beta cell repl	VATPase regulator
CN(C(=O)c1ccccc1[N+](=O)[O-])c1ccccc1C(=O)NCc1ccccc1	7.5	4.3	-1.5	-0.1	-0.7	4.6	/
Cc1nn(-c2ccccc2)c(Cl)c1/C=C1\C(=O)N(C)C(=S)N1C	-13.6	2.1	2.5	-26.4	47.2*	3.8	1.7
CCn1c(-c2ccccc2)c[nH]c1=S	0.3	-0.4	-0.1	-4.0	/	-4.5	/
Cc1ccc([C@H]2C[C@H](n3cc(-c4ccc(F)cc4)nn3)[C@@H](O)CN2CC2CCCCC2)cc1	/	/	/	/	-1.9	/	/
Cc1ccc(C(=O)NNC(=O)c2ccco2)cc1	5.7	-1.1	-0.9	2.9	16.8*	2.5	0.3
CCn1c(=O)c([N+](=O)[O-])c(NCCN(C)C)c2ccccc21	-2.9	6.8	0.5	5.1	-2.6	-2.0	/
CNc1nc(NN)nc(Nc2ccccc2)n1	11.7	-8.0	-2.4	5.0	4.2	-2.4	/
O=c1c2ccccc2sn1-c1cccc(Cl)c1	/	/	/	/	-0.8	/	16.6
CCOC(=O)CCCNC(=O)COC(=O)CCC(=O)c1ccc(F)cc1	10.5	3.6	-1.8	-4.9	0.9	2.2	-2.9
NC(=O)CC1C(=O)N(c2ccc(Cl)cc2)C(=S)N1NC(=O)c1cccc(F)c1 (stereo not drawn)	23.2	3.3	-5.1	-11.7	-0.8	0.5	/
CCCCn1c(N)c(N(CC)C(=O)c2cccc(OCc3ccccc3)c2)c(=O)[nH]c1=O	11.2	2.6	-2.8	-6.2	10.8*	-2.7	-0.4
Cc1ccc(/C=C2\S/C(=N/S(=O)(=O)c3cccs3)NC2=O)cc1	11.4	-2.2	-2.2	-30.9	21.5*	-2.0	0.6
Cc1nc(N2CCOCC2)nc(N2CCC(C)CC2)c1[N+](=O)[O-]	-25.3	2.3	5.2	19.4	0.8	0.1	/
CC(c1ccon1)N(C)Cc1c(C(=O)N(C)Cc2ccccc2)nc2ccccn12 (stereo not drawn)	14.3	2.8	-2.9	-6.2	8.1*	5.7	-4.0
CCNC(=S)NC1CC2CCCC(C1)N2Cc1ccc(C)cc1 (stereo not drawn)	9.2	0.6	-1.9	-2.3	6.3*	-2.5	2.3
COc1ccc(NS(=O)(=O)c2ccc(C)c(C(=O)NCC(c3ccco3)N3CCCCC3)c2)cc1 (stereo not drawn)	-15.1	3.1	2.9	-8.4	9.9*	1.6	-1.7
CC(C)C(=O)Nc1cc(=O)[nH]c2ncnn12	-10.2	-1.7	1.9	-28.3	10.3*	-2.8	-0.3
CCOC(=O)N=Nc1c(O)n(C)c2ccccc12	7.5	0.0	-1.7	20.1	0.4	-1.1	1.6
CCOC(=O)c1ccc(NC(=O)CSc2nc(N3CCOCC3)nc(N3CCOCC3)n2)cc1	11.7	0.7	-2.1	-0.1	-2.5	-0.5	/
Cc1ccc(CNCC(O)(c2ccccc2)c2ccc(Cl)cc2)cc1 (stereo not drawn)	-20.7	1.5	4.2	-3.6	1.5	/	/
CCOC(=O)C1C(C(=O)OC)=C(c2ccc(OC)cc2)c2ccc(OC)cc2N1S(=O)(=O)C(F)(F)F (stereo not drawn)	6.6	-0.1	-1.3	0.2	8.0*	/	3.5
N#Cc1c(C(F)(F)F)cc(-c2cccs2)nc1SCc1cccnc1	-11.7	-2.1	2.0	-1.4	7.7*	-1.2	-26.6
CCOC(=O)COc1ccc2c(C#N)c3ccccn3c2c1	-4.0	3.8	0.8	-9.4	9.6*	/	-20.2
COc1ccc(C(=S)N2CCN(C)CC2)cc1Br	-10.4	-5.4	1.8	19.9	8.0*	0.2	-1.5
O=C1N=C(N2CCCCC2)S/C1=C\c1ccccc1F	6.0	2.9	-1.2	-10.8	4.3	-2.9	/
SMILES	MOR-DOR inv ag	HTR5A ag ctr	MOR-DOR ag	HTR5A inv ctr	V-ATPase pH	beta cell repl	VATPase regulator
COc1ccc(CNCC(O)(c2ccccc2)c2ccc(Cl)cc2)cc1 (stereo not drawn)	-50.6	9.9	11.6	-27.3	11.2*	-6.3	-2.0
Clc1cccc(/C=N/N2CCN(Cc3ccccc3)CC2)c1	-15.5	9.9	2.8	-3.1	13.8*	-1.4	1.7
CNCCCOc1cccc(Oc2ccccc2)c1	1.9	-3.2	-0.3	8.3	1.1	-4.7	/
CCc1cccc(C)c1NC(=O)CSc1nc2ccncc2[nH]1	-0.6	-0.2	0.1	7.8	-0.5	2.6	/
O=C(/C=C/c1ccc(Cl)c([N+](=O)[O-])c1)Nc1cccc(NC(=O)c2ccco2)c1	-28.0	-1.7	3.9	4.5	8.8*	-5.8	-2.0
CCOc1ccc(-c2cnc(NCc3cccc4ccccc34)n2CCOC)cc1	17.8	2.1	-3.7	-7.8	2.5	-5.5	/
O=C(O)/C=C1\NC(=O)c2ccccc21	16.2	5.4	-3.8	-0.4	2.0	-2.1	/
CC(=O)Nc1cccc(C(=O)OC(C)C(=O)NC(=O)NC2CCCCC2)c1 (stereo not drawn)	7.2	4.2	-1.4	-11.4	11.3*	-0.8	-0.5
CCN(CC)C(=O)C1=C(C)N(Cc2ccccc2)C(=O)C(CC(=O)NC2CCCC2)C1 (stereo not drawn)	/	/	/	/	7.1*	/	-0.9
CC(NC(=O)COC(=O)/C=C/c1cccc(C(F)(F)F)c1)c1ccccc1 (stereo not drawn)	-4.9	6.0	1.0	-15.7	21.4*	1.2	-2.8
O=C(/C=C/c1ccc(Cl)c([N+](=O)[O-])c1)Nc1ccc(NC(=O)c2ccco2)cc1	-38.4	1.5	5.3	-4.2	-17.1	/	/
COc1ccc(C)cc1N(CC(=O)N1CCCCCC1)S(=O)(=O)c1ccccc1	-0.4	-1.2	0.1	3.5	0.6	1.9	/
O=C(NCC1CCCO1)c1ccccc1NS(=O)(=O)c1ccc(F)cc1 (stereo not drawn)	7.6	0.4	-1.9	19.6	-0.5	-1.6	/
Clc1ccccc1CSC1=NCCCN1	8.4	0.2	-1.4	-0.4	0.9	-0.3	1.2
O=C(NNC(=O)c1ccccc1-c1ccccc1C(=O)O)c1ccccc1	7.4	-2.0	-1.4	5.3	-0.7	-0.6	/
COc1cccc(/C=C/C(=O)Nc2cc(S(=O)(=O)N3CCOCC3)ccc2OC)c1	13.9	-4.0	-2.2	11.1	11.8*	3.6	0.8
Cc1nc(NC(=O)/C=C/c2ccccc2)sc1C(=O)Nc1ccccc1Cl	3.7	-1.9	-0.7	18.9	-7.1	-2.9	/
CN1/C(=C\C(=S)NC(=O)c2ccc([N+](=O)[O-])cc2)C(C)(C)c2ccccc21	-53.6	0.4	7.4	-1.1	13.4*	-4.8	0.1
COc1ccc(OC)c(CCNC(=O)c2ccc(CS(=O)(=O)c3ccc(Br)cc3)o2)c1	7.1	1.8	-1.4	19.8	2.0	1.7	/
